Laboratory results taken from PubChem BioAssay AID777 (Sanford-Burnham Center for Chemical Genomics, 2007).
In all, about 96,000 compounds went through this assay and about 19,000 (20%) were called active. The list is a sample of the results. Values without a mark were called inactive.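 How the source made its calls: active means blocking of liver enzyme CYP2C9 beyond about 50% at 5 µM (limit read from the data); inactive means the rest.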

target: Cytochrome P450 2C9 (Homo sapiens) (UniProt P11712); assay: blockers of cytochrome P450 2C9 activity – biochemical, luminescence, ADME assay, primary screen (AID 777); details: CYP2C9 Supersomes, luciferin-H conversion, at 5 µM, stronger effect = higher value
Sequence (P11712 whole entry, looked up): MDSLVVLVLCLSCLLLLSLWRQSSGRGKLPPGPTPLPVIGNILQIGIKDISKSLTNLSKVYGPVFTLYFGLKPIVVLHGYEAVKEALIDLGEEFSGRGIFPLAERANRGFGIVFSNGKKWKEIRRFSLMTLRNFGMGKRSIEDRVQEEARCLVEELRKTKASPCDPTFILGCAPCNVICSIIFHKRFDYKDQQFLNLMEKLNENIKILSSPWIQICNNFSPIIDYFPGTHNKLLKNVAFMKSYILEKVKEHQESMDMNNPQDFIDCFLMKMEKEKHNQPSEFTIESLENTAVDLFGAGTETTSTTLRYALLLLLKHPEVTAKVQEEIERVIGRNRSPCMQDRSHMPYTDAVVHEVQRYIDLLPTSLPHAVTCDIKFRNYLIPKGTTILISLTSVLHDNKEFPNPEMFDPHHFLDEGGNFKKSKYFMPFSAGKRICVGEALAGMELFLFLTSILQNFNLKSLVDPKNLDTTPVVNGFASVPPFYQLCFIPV

Q: For `CC(=O)c1ccc(NC(=O)N[C@@H](Cc2ccccc2)C(=O)O)cc1`, which inhibition is on record?
A: 4.2%

Q: `O=C1/C(=C\Nc2ccccc2)CCN1c1ncccn1` was tested. Which inhibition did it give?
A: 3.1%

Q: `CC(=O)c1cccc(NC(=O)N2CCCC2C(=O)NCCC(C)C)c1` (stereo not given) was tested. Which inhibition did it give?
A: 9.2%

Q: `Cc1ccc2c(c1)c1ncn(CCC3=CCCCC3)c(=O)c1n2C` was tested. Which inhibition did it give?
A: 87.4% (active)

Q: Which inhibition does the source give for `COc1ccc(CC(=O)n2nc(-c3cccnc3)nc2N)cc1` here?
A: 9%

Q: With `CC1CCC(NS(=O)(=O)c2ccc3c(c2)n(C)c(=O)c(=O)n3C)CC1` (stereo not given) as the compound, how does the inhibition read?
A: 8.5%

Q: With `Clc1cccc(-c2nc3nc4ccccc4nc3n2Cc2ccco2)c1` as the compound, how does the inhibition read?
A: 52.8% (active)

Q: `COc1cc(CC(=O)NCc2cccs2)cc(OC)c1OC` was tested. Which inhibition did it give?
A: -31%

Q: With `N#CC1=C(N)N(c2ccc(F)cc2)C(=O)C1` as the compound, how does the inhibition read?
A: -13.8%

Q: For `OCCN(Cc1ccccc1)Cc1ccc(Cl)cc1`, which inhibition is on record?
A: 87.6% (active)

Q: Which inhibition does the source give for `Cc1cccc(C(=O)Nc2ccccc2-c2nnn(CC(=O)Nc3ccc4c(c3)OCCO4)n2)c1` here?
A: 4.2%

Q: For `CCc1nnc(NC(=O)c2ccc(S(=O)(=O)NC3CCCCC3)cc2)s1`, which inhibition is on record?
A: 20.2%

Q: For `O=C(O)[C@@H]1CCCN1c1ncnc2sc3c(c12)CCC3`, which inhibition is on record?
A: 4.9%

Q: How did the inhibition turn out when `COc1ccc(OC)c(NC(=O)CC(Cc2ccccc2OC)C(=O)O)c1` (stereo not given) was run?
A: 40.6%

Q: Which inhibition does the source give for `CC1=C(C(=O)Nc2ccccc2)C(c2cccs2)C(C#N)=C(SCC#N)N1` (stereo not given) here?
A: 87.5% (active)

Q: Which inhibition does the source give for `CCOC(=O)CN(Cc1ccc(OC)c(OC)c1)S(=O)(=O)c1ccc(OC)cc1` here?
A: 64% (active)

Q: How did the inhibition turn out when `CCC(=O)Nc1ccc(C(=O)Nc2cc(C)on2)cc1` was run?
A: 8.5%

Q: For `OCCCN1c2ccccc2Nc2nnc(-c3ccccc3)cc21`, which inhibition is on record?
A: 46.3%

Q: `c1ccc(COc2ccccc2CNCc2cccnc2)cc1` was tested. Which inhibition did it give?
A: -14.1%

Q: `COc1ccc(C(c2nnnn2Cc2cccs2)N2CCN(c3ccccc3)CC2)cc1OC` (stereo not given) was tested. Which inhibition did it give?
A: 61.5% (active)

Q: `CCN(Cc1ccccc1)C(=O)CSc1nc(C)cc2c1C(=O)OC2` was tested. Which inhibition did it give?
A: -130%

Q: `COc1cc(C2C(C(=O)OCCC#N)=C(C)NC3=C2S(=O)(=O)c2ccccc23)cc(OC)c1OC` (stereo not given) was tested. Which inhibition did it give?
A: 50.9% (active)

Q: For `Cn1c(SCC(=O)c2cccs2)nnc1-c1ccco1`, which inhibition is on record?
A: -12.6%

Q: How did the inhibition turn out when `COc1ccc(C)cc1NC(=O)CCC(=O)Nc1nnc(C(F)(F)F)s1` was run?
A: 50.2% (active)

Q: Which inhibition does the source give for `Fc1ccccc1C(c1nnnn1Cc1ccc2c(c1)OCO2)N1CCN(Cc2ccccc2)CC1` (stereo not given) here?
A: 45.6%

Q: How did the inhibition turn out when `CC1CC2=C(CC1/C=N/NC(N)=S)C(C)(C)CCC2` (stereo not given) was run?
A: 43.1%

Q: Which inhibition does the source give for `CCN(CC(=O)Nc1ccc2c(c1)OCCO2)Cc1cc(=O)oc2cc(C)c(C)cc12` here?
A: 93% (active)

Q: Which inhibition does the source give for `Cc1cc2cc(CN(Cc3cccs3)Cc3nnnn3CC3CCCO3)c(=O)[nH]c2cc1C` (stereo not given) here?
A: -32.2%

Q: For `CC(C)c1cc(C(=O)O)n[nH]1`, which inhibition is on record?
A: 1.1%

Q: For `N#C/C(=C(/O)COc1cccc2ccccc12)c1nc2ccccc2[nH]1`, which inhibition is on record?
A: -6.1%

Q: How did the inhibition turn out when `COc1ccc(Cl)cc1S(=O)(=O)Nc1cccc(C(=O)O)c1` was run?
A: 14.1%

Q: How did the inhibition turn out when `Cc1cc(C)c2nc(N3CCCC3)c(C#N)cc2c1` was run?
A: 9.6%

Q: `Cc1ccccc1-c1nc(CS(=O)(=O)CC(=O)N2CCc3ccccc3C2)c(C)o1` was tested. Which inhibition did it give?
A: 72.4% (active)

Q: With `Cc1ccc(S(=O)(=O)NCCSC(C)(C)C)cc1` as the compound, how does the inhibition read?
A: 23.6%

Q: Which inhibition does the source give for `COc1ccccc1N1CCN(CCCCOc2ccc(F)cc2)CC1` here?
A: 12%

Q: With `O=C(Nc1cccc2c1CCCC2)C1CCN(C(=O)NC2CCCCC2)CC1` as the compound, how does the inhibition read?
A: 1.9%

Q: With `COc1ccc(-c2c3c(=O)n(C)c(=O)n(C)c3cn2NC(C)=O)cc1` as the compound, how does the inhibition read?
A: 1.5%

Q: Which inhibition does the source give for `O=C1CCN(C(=O)Nc2ccccc2)N1` here?
A: -2.1%

Q: Which inhibition does the source give for `C=CCOc1nc2c(c(=O)n(C)c(=O)n2C)n1Cc1ccc(Cl)cc1Cl` here?
A: 8.1%

Q: With `O=C(Nc1ccc(S(=O)(=O)N2CCCC2)cc1Cl)C1=COCCO1` as the compound, how does the inhibition read?
A: 19.8%

Q: For `CCNC(=S)N1CCN(C(=O)c2ccco2)CC1`, which inhibition is on record?
A: 1.2%

Q: With `C=CCn1c(SCc2c(C(=O)OC)sc(N)c2C(=O)OC)nnc1-c1ccc(Cl)cc1` as the compound, how does the inhibition read?
A: 79% (active)

Q: With `COc1cc(C2C(C(=O)c3ccc(C)o3)=C(O)C(=O)N2Cc2cccnc2)ccc1O` (stereo not given) as the compound, how does the inhibition read?
A: 19.4%

Q: How did the inhibition turn out when `CC(=O)c1cccc(NC(=O)N2CCCC2C(=O)NCCc2ccccc2)c1` (stereo not given) was run?
A: -8.8%

Q: `O=C(Nc1ccc(Sc2ccc(Br)cc2)cc1)c1ccco1` was tested. Which inhibition did it give?
A: 3.3%

Q: With `CN(C(=O)COc1nnc(-c2cccs2)c(-c2cccs2)n1)c1ccccc1` as the compound, how does the inhibition read?
A: 89.6% (active)

Q: `O=C(CSc1nc2ccccc2o1)N1CCN(c2ccc(Cl)cc2)CC1` was tested. Which inhibition did it give?
A: -11.9%

Q: With `O=S(=O)(Nc1nccs1)c1ccc2c(c1)OCCO2` as the compound, how does the inhibition read?
A: -23.3%

Q: With `C#CCSc1nnc(-c2sc3ccccc3c2Cl)o1` as the compound, how does the inhibition read?
A: 26.7%

Q: How did the inhibition turn out when `O=C(NC1=NCCS1)c1ccc(Cl)s1` was run?
A: 3.9%

Q: `O=C(CCCn1c(SCC(=O)c2ccc(F)cc2)nc2ccccc2c1=O)NCc1ccco1` was tested. Which inhibition did it give?
A: 95% (active)

Q: `O=C(c1ccc(CN2CCOCC2)cc1)N1CCN(c2ccccc2F)CC1` was tested. Which inhibition did it give?
A: 51.8% (active)

Q: `COc1ccc(Cn2cccc(NC(=O)Nc3ccc(C#N)cc3)c2=O)cc1` was tested. Which inhibition did it give?
A: 14.3%

Q: With `COC(=O)c1nc(NC(=O)c2ccc(Cl)cc2)n[nH]1` as the compound, how does the inhibition read?
A: 7.9%

Q: Which inhibition does the source give for `CCOC(=O)C1=C(C)NC(=O)N(C(C)=O)C1c1ccc(Cl)cc1` (stereo not given) here?
A: 74.3% (active)

Q: `Cc1nnc(SCC(=O)N(C(C)C)C(C)C)nc1C` was tested. Which inhibition did it give?
A: -18.5%

Q: Which inhibition does the source give for `O=C(CSc1nnc(Cn2cnc3ccccc32)o1)c1ccccc1` here?
A: 32.1%

Q: `C=CCNC(=S)NNc1ncnc2sc3c(c12)CC(C)(C)OC3` was tested. Which inhibition did it give?
A: 19.6%

Q: Which inhibition does the source give for `Cc1ccc(-c2nnc(-n3nnc4ccccc43)c3ccccc23)cc1` here?
A: 8.4%

Q: `Cc1cc(NC(=O)COn2nnc3ccccc32)no1` was tested. Which inhibition did it give?
A: 24.9%

Q: How did the inhibition turn out when `CCC(=O)NC(Nc1cc(C)ccn1)(C(F)(F)F)C(F)(F)F` was run?
A: 23.8%

Q: For `Cc1cc(C)nc(NC(=O)Nc2ccccc2C(F)(F)F)n1`, which inhibition is on record?
A: -193%

Q: With `Cc1cc(C)cc(NC(=O)CSCc2cnn(-c3ccccc3)c2-n2cccc2)c1` as the compound, how does the inhibition read?
A: 44%

Q: With `COC(=O)c1ccccc1NC(=O)CN(Cc1ccccc1)S(C)(=O)=O` as the compound, how does the inhibition read?
A: 27.6%

Q: Which inhibition does the source give for `CCCCn1c(SCC(=O)NCC2CCCO2)nc2ccc(N3CCOCC3)cc2c1=O` (stereo not given) here?
A: 74.1% (active)

Q: For `Cc1ccccc1C(OCC(O)CN1CCCCC1CCO)c1ccccc1` (stereo not given), which inhibition is on record?
A: -0.6%

Q: How did the inhibition turn out when `CN(C)CCCn1c(N)c(C#N)c2nc(C#N)c(C#N)nc21` was run?
A: -11.9%

Q: For `CCN(CC)CCCNC(=O)c1cc(-c2cccc(Cl)c2)on1`, which inhibition is on record?
A: 10.4%

Q: Which inhibition does the source give for `Cc1ccc2oc(=O)c3cnn(CC(=O)N4CCN(c5ccccn5)CC4)c3c2c1` here?
A: 20.1%

Q: `COc1ccccc1N1CCN(C(=O)CN(Cc2ccc(Cl)cc2)S(C)(=O)=O)CC1` was tested. Which inhibition did it give?
A: 41.4%

Q: `Cc1ccc(C(=O)N/C(=C/c2ccco2)C(=O)NCCc2c[nH]c3ccccc23)cc1C` was tested. Which inhibition did it give?
A: 52.5% (active)

Q: Which inhibition does the source give for `COc1ccc(OC)c(C(c2nnnn2C(C)(C)C)N2CCc3ccccc3C2)c1` (stereo not given) here?
A: 98.9% (active)

Q: How did the inhibition turn out when `Cc1nc2ccc(S(=O)(=O)NCC(=O)NCCN3CCCCC3C)cc2s1` (stereo not given) was run?
A: 8.5%

Q: Which inhibition does the source give for `Cc1nnc(SCC(N)=O)n1CC1CCCO1` (stereo not given) here?
A: 0.5%

Q: `Cc1ccnc(N2CCCC(C(=O)Nc3cc(F)ccc3C)C2)n1` (stereo not given) was tested. Which inhibition did it give?
A: 90.4% (active)

Q: `O=C(CC(NS(=O)(=O)c1ccc(Cl)cc1)c1ccco1)NC1CCCC1` (stereo not given) was tested. Which inhibition did it give?
A: 18.5%

Q: For `COc1ccc(-n2nnc3c(=O)n(CC(=O)OCc4ccccc4)cnc32)cc1`, which inhibition is on record?
A: -16%

Q: How did the inhibition turn out when `Cc1ccc(S(=O)(=O)NC(C)C(=O)Nc2ccccc2C(=O)N2CCCC2)cc1` (stereo not given) was run?
A: 44.1%

Q: For `Cn1cc(S(=O)(=O)N2CCN(c3ccc(F)cc3)CC2)c(=O)n(C)c1=O`, which inhibition is on record?
A: -8.1%

Q: For `O=C(NCc1ccco1)C1CCCN(S(=O)(=O)c2cccc3nonc23)C1` (stereo not given), which inhibition is on record?
A: 2.8%

Q: `CCOc1[nH]n(-c2ccc(Cl)cc2)c(=O)c1C=Nc1ccc(O)cc1` was tested. Which inhibition did it give?
A: 37%

Q: With `N/C(=N\OC(=O)CCc1ccccc1)c1ccc(Cl)cc1` as the compound, how does the inhibition read?
A: 8.3%

Q: With `CC(C)NC(=O)CSc1ccccc1C(=O)NCc1ccc2c(c1)OCO2` as the compound, how does the inhibition read?
A: 16.9%

Q: `Cc1ccc(NS(=O)(=O)c2c(C)[nH]c(=O)[nH]c2=O)cc1C` was tested. Which inhibition did it give?
A: 4.6%

Q: Which inhibition does the source give for `Cc1ccc(-c2ccc(=O)n(CC(=O)NCCCN3CCCCC3)n2)cc1` here?
A: 14%

Q: How did the inhibition turn out when `CC(=O)N1CCc2cc(S(=O)(=O)Nc3ccccc3N3CCN(C)CC3)ccc21` was run?
A: 2%

Q: `CCOC(=O)CSc1nnc(NC(=O)c2cccc(S(=O)(=O)N3CCCCC3)c2)s1` was tested. Which inhibition did it give?
A: 35.5%

Q: For `CS(=O)(=O)N(CC(=O)N1CCN(c2cccc(Cl)c2)CC1)c1ccccc1`, which inhibition is on record?
A: 54.7% (active)

Q: How did the inhibition turn out when `COc1ccccc1CNC(=O)CCCNS(=O)(=O)c1cccc2nsnc12` was run?
A: -32.2%

Q: With `COc1cc(-n2c(C)nc3cc(C(=O)NCc4ccco4)ccc32)cc(OC)c1OC` as the compound, how does the inhibition read?
A: 8.4%

Q: With `COc1ccc(CN2CN(C(C)C)CSC2=S)cc1` as the compound, how does the inhibition read?
A: 34%

Q: `CC1CCC2(CC1)NC(=O)N(CC(=O)c1cccn1C)C2=O` (stereo not given) was tested. Which inhibition did it give?
A: -21.9%

Q: With `Cc1nc2c(-c3ccccc3)c(C)[nH]n2c(=O)c1Cl` as the compound, how does the inhibition read?
A: 43.9%

Q: Which inhibition does the source give for `Cc1ccc(N2C(=O)c3ccccc3C2(O)c2ncc[nH]2)cc1` (stereo not given) here?
A: -0.7%

Q: With `Cc1ccc(-c2nc(COC(=O)c3c(C)noc3C)cs2)cc1` as the compound, how does the inhibition read?
A: 28%

Q: Which inhibition does the source give for `Cc1ccc(-c2c3c(=O)n(C)c(=O)n(C)c3cn2-c2ccccc2O)cc1` here?
A: 43.7%

Q: Which inhibition does the source give for `O=C(Nc1ccc(S(=O)(=O)N2CCc3ccccc3C2)cc1)c1ccccc1` here?
A: 1.2%

Q: `CCCCNc1nc2c(c(=O)[nH]c(=O)n2C)n1CCOc1ccccc1` was tested. Which inhibition did it give?
A: 23.9%

Q: For `CCOC(=O)NC(C(F)(F)F)(C(F)(F)F)P(=O)(c1ccccc1)c1ccccc1`, which inhibition is on record?
A: -2.2%

Q: How did the inhibition turn out when `CCOc1ccc(S(=O)(=O)NCC2CCCO2)cc1` (stereo not given) was run?
A: 7.4%
